According to PubChem BioAssay AID624330 (Southern Research Specialized Biocontainment Screening …, 2012):
Out of some 340,000 compounds screened, about 2,100 (0.62%) were called active.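 How the source made its calls: active means first-screen hits whose inhibition reached a set limit at any dose in the follow-up dose series; inconclusive means inhibition above the set first-screen limit but never retested; inactive means the rest.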 Not all results are given here. Measured potencies and affinities stand elsewhere.

target: Rac GTPase-activating protein 1 (Homo sapiens) (UniProt Q9H0H5); assay: blockers of MgcRacGAP-driven Rac1 GTP hydrolysis – biochemical, ADP Hunter fluorescence, primary and confirmatory, confirmation (AID 624330); settings: MgcRacGAP-stimulated Rac1 GTP hydrolysis, at 30 µM, stronger effect = higher value, GST-tagged Rac1 F28L mutant substrate;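 further: fluorescence reports GDP produced by GAP-driven GTP hydrolysis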
Sequence (Q9H0H5 whole entry, looked up): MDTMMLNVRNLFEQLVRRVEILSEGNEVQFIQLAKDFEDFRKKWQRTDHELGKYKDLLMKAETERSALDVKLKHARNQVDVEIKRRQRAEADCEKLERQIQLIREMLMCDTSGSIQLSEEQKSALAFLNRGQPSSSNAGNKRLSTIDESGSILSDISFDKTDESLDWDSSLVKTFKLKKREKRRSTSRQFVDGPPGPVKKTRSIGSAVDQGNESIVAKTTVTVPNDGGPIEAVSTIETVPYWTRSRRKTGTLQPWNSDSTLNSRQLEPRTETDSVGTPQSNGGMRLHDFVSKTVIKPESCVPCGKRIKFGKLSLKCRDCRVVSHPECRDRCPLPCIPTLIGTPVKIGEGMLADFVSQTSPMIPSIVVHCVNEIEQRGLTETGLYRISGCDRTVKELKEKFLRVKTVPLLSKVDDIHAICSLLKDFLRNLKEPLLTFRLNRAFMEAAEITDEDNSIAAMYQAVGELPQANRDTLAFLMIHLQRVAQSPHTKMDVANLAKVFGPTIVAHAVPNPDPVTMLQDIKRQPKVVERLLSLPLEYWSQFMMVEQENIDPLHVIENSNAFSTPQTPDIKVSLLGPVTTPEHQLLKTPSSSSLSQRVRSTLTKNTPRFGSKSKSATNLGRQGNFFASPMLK

inhibition, inactive:
O=C(Nc1ccc(N2CCOCC2)cc1)c1ccc(Cl)c(S(=O)(=O)N2CCCCC2)c1 0.26%, CC1CC(=O)C2=C(C1)Nc1nc3ccccc3n1C2c1cccnc1 (centres undefined) 6.35%, O=C(COc1cccc2cccnc12)Nc1cccc(S(=O)(=O)N2CCCC2)c1 7.88%, CCCCCCc1ccc(N2C[C@H](Cc3ccccc3)[C@@H](CC(=O)Nc3ccccc3)C2=O)cc1 3.37%, COc1cc(OC)c(N(C)C(=O)c2cn(C)c(=O)c3cc(OC)c(OC)cc23)cc1Cl 9.25%, COC(=O)c1ccc(CNC(=O)C2CCC(=O)N(CCN3CCOCC3)C2)cc1 (centres undefined) 6.54%, CCOC(=O)N1CCC(Nc2c([N+](=O)[O-])cc(C(=O)O)cc2[N+](=O)[O-])CC1 9.55%, Cc1ccc(NC(=O)COC(=O)COc2cccc3c2OC(C)(C)C3)cc1S(=O)(=O)N1CCOCC1 5.48%, CC1=C(C(=O)N(C)C)CC(CC(=O)NCCN2CCOCC2)C(=O)N1CCC1=CCCCC1 (centres undefined) 19.4%, O=C1/C(=C\c2ccccc2)CCC/C1=C/c1ccccc1 -6.55%, COc1ccc(OC(=O)N2C/C(=C/c3ccccc3)C(=O)/C(=C\c3ccccc3)C2)cc1 -4.51%, CCOC(=O)C1(C)C=C(Nc2ccc(NC(C)=O)cc2)C(=O)N1c1ccc(NC(C)=O)cc1 (centres undefined) 4.87%, CCOC(=O)C1(C)C=C(Nc2ccc(C)cc2)C(=O)N1c1ccc(C)cc1 (centres undefined) 1.9%, CC(C)N1C(=O)c2ccccc2C1C(=O)NCCc1ccccc1 (centres undefined) 3.65%, COCC(=O)N(Cc1cc2cccc(C)c2[nH]c1=O)c1ccccc1 2.29%, CCOc1ccc(OCCC(=O)OCC(=O)c2c(N)n(CC(C)C)c(=O)n(C)c2=O)cc1 15%, Cc1cc(C)c2c(c1)NC(c1cc3c(cc1Br)OCO3)C1CC=CC21 (centres undefined) -0.13%, O=C(O)C1Nc2c(Cl)cc(Cl)c(Cl)c2C2C=CCC12 (centres undefined) 17.2%, CC1Cc2cc(S(=O)(=O)N3CCC(C(=O)N(C)Cc4ccccc4)CC3)ccc2N1C(=O)C1CC1 (centres undefined) 8.31%, Fc1ccc(-n2cc(CNCCc3ccncc3)c(-c3ccccc3Cl)n2)cc1 1.7%, CCOc1ccc(OCC(=O)Nc2cc(Cl)ccc2-n2cncn2)cc1 20.4%, CCN(C(=O)COC(=O)CCCc1c[nH]c2ccccc12)c1c(N)n(Cc2ccccc2)c(=O)[nH]c1=O -4.19%, O=c1oc2ccc(Cl)cc2nc1/C=C(\O)c1cccs1 19.2%, O=c1oc2ccc(Cl)cc2nc1/C=C(\O)c1ccco1 25%, Cc1ccc2oc(=O)c(/C=C(\O)c3ccco3)nc2c1 18.2%, Cc1ccc2oc(=O)c(/C=C(\O)c3cccs3)nc2c1 15.8%, CN(CCO)c1cc(NCCCN2CCC(Cc3ccccc3)CC2)c2nonc2c1[N+](=O)[O-] 4.68%, Cc1ccc(C(=O)Nc2ccncc2)cc1[N+](=O)[O-] 10.1%, O=C(Nc1ccc(NC(=O)c2ccc(Cl)cc2Cl)cc1)c1ccc2c(c1)OCO2 5.16%, Cc1ccc(NC(=O)c2ccc(-n3cccn3)c([N+](=O)[O-])c2)cc1 6.01%, O=C(Nc1ccncc1)c1ccc(Cl)c(Cl)c1 4.24%, COc1ccc(N(C(=O)/C=C/c2ccccc2)C2=CC3CCC(C2)N3C)cc1 (centres undefined) 1.64%, COc1cc2[nH]c(C(=O)N3CCC(Cc4ccccc4)CC3)cc2c(OC)c1OC 4.96%, Cc1ccc(-n2nc(C)c3c2OC(N)=C(C#N)C3c2ccc(F)cc2)cc1 (centres undefined) 6.17%, Cc1c(C(=O)N/N=C/c2cccs2)nc2ccccn12 4.8%, CCN1C(=O)c2ccc(C(=O)Nc3c(C)cc(C)cc3C)cc2C1=O -2.89%, CC(C)(C)N1C(=O)c2ccc(C(=O)Nc3cc(C(=O)O)cc(C(=O)O)c3)cc2C1=O 13.1%, Cc1cc(N)ccc1NC(=O)c1ccccc1 6.01%, CC(C)(C)N1C(=O)c2ccc(C(=O)Nc3ccc(C(=O)O)cc3)cc2C1=O 1.96%, CC(C)CN1C(=O)c2ccc(C(=O)Nc3ccc(O)cc3C(=O)O)cc2C1=O 15.1%, Cc1ccc(C(=O)Nc2ccc(O)cc2C(=O)O)cc1 14.9%, Cc1ccc(N2C(=O)c3ccc(C(=O)N4CCOCC4)cc3C2=O)cc1C -11.3%, O=C(COC(=O)c1ccc(O)cc1O)c1ccc(Cl)cc1 2.91%, CCCOP(=O)(c1ccc(N(C)C)cc1)C(O)c1ccccc1OC (centres undefined) 4.57%, Nc1ccc2c(c1)C(=O)c1ccccc1-2 18.2%, Nc1ccc2c(c1)C(=O)c1ccc(N)cc1-2 22.8%, Nc1cc2c(cc1Cl)-c1ccc(Cl)cc1C2=O 3.85%, Nc1ccc2c(c1)C(=O)c1cc(Cl)c(Cl)cc1-2 7.4%, CCOC(=O)C1CCN(CCC(=O)Nc2ccccc2)CC1 12.6%, Cc1cccc(NC(=S)NCc2cccs2)c1 9.05%, O=C(/C=C/c1ccc(F)cc1)NC(Cc1c[nH]c2ccccc12)C(=O)O (centres undefined) -4.83%, COc1cc(C(=O)N[C@@H](Cc2c[nH]c3ccccc23)C(=O)O)cc(OC)c1OC 1.53%, Cc1nn(-c2ccccc2)c(NC(=O)c2cccs2)c(-c2ccccc2)c1=O 0.27%, Cc1cccc(NC(=O)N2CCCCCC2)c1 4.32%, CCc1cc2c(SCc3ccc(C(=O)OC)o3)ncnc2s1 7.63%, COc1cc(/C=C2\SC(=S)N(Nc3ccccc3)C2=O)cc(OC)c1OC 11.2%, CC(=O)NN1C(=O)/C(=C\c2ccc(Cl)cc2)SC1=S 7.77%, O=C1/C(=C\c2ccc(O)cc2)SC(=S)N1c1cccnc1 2.66%, O=C(NN1C(=O)/C(=C/c2cccs2)SC1=S)c1ccncc1 8.88%, CCOc1cc(/C=C2\SC(=S)N(Nc3ccccc3)C2=O)ccc1O 11.1%, O=C1/C(=C\c2ccc(O)cc2)SC(=S)N1Cc1ccccc1 10.6%, CC(=O)NN1C(=O)/C(=C\c2ccc(C)cc2)SC1=S 9.68%, COc1cccc(/C=C2\SC(=S)N(NC(=O)c3ccncc3)C2=O)c1 15.5%, N/C(=N\OC(=O)Cc1ccc(-c2ccccc2)cc1)c1cccnc1 5.49%, CCNC(=S)N1C2CCC1CC(NC(=O)NC1CCCCC1)C2 (centres undefined) 1.32%, c1ccc(-n2ncc3c(N4CCN(CCOc5cccc6ccccc56)CC4)ncnc32)cc1 -0.49%, CCCCOC(=O)c1cc(Cl)c(O)c(OC)c1 13.4%, CC(NC(=O)c1ccc(F)cc1)c1ccc(F)cc1 (centres undefined) 4.7%, O=C(Nc1ccccc1)C(Cc1ccccc1)c1ccccc1 (centres undefined) -2.68%, CCOc1ccc(N2CC(C(=O)Nc3cc(OCC)c(N4CCOCC4)cc3OCC)CC2=O)cc1 (centres undefined) 2.59%, CCN1CCN(C(=O)C2(NC(=O)Nc3ccccc3Cl)CCCCC2)CC1 2.74%, O=c1ccc(-c2ccccc2)no1 1.17%, Cc1ccc(S(=O)(=O)CCC(=O)OCC(=O)Nc2cc(F)ccc2C)cc1 1.06%, CCOC(=O)CC1C(=O)NCCN1S(=O)(=O)c1cccc(C(F)(F)F)c1 (centres undefined) 7.16%, O=C(Nc1ncnc2sc3c(c12)CCCC3)c1ccncc1 -0.48%, O=C(CCCN1C(=O)/C(=C\c2ccccc2)SC1=S)Nc1ccc(O)cc1C(=O)O 12.8%, Cc1ccc(/C=C2\SC(=S)N(CCC(=O)NNC(=O)c3ccc(O)cc3)C2=O)cc1 6.6%, O=C(O)c1ccc(/C=C2\SC(=S)N(NC(=O)c3ccccc3)C2=O)cc1 8.51%, O=C(NN1C(=O)/C(=C/c2ccc(O)cc2)SC1=S)c1cccc(O)c1 30.8%, O=C(NN1C(=O)/C(=C/c2cccc(O)c2)SC1=S)c1ccccc1O 5.04%, COc1cc(/C=C2\SC(=S)N(NC(=O)c3ccccc3OC)C2=O)ccc1O 8.13%, CCOC(=O)CSc1nc2cc(S(=O)(=O)Nc3ccccc3OC)ccc2o1 5.81%, Clc1cccc(CSc2ncnc3c2ncn3C2CCCCO2)c1 (centres undefined) 2.71%, NS(=O)(=O)c1ccc(CCNC(=O)CN2CCN(Cc3cccc4ccccc34)CC2)cc1 3.28%, O=C1NC(=S)S/C1=C\c1cccc([N+](=O)[O-])c1 11.9%, O=C(O)/C=C/c1ccc([N+](=O)[O-])o1 12.4%, Cc1cc2[nH]c3ccccc3c2cn1 17%, COC(=O)c1c(NC(=O)C2CCCCC2)sc2c1CCN(C(C)C)C2 8.85%, CCOC(=O)N1CCN(CC(O)COc2c(C)cc(C)cc2C)CC1 (centres undefined) 3.3%, COc1cccc(OCC(O)CN2CCOCC2)c1 (centres undefined) 6.97%, CCN1CCN(CC(O)COc2cccc(OC)c2)CC1 (centres undefined) 8.83%, CC(=O)N1CCN(CC(O)COc2ccc(OCc3ccccc3)cc2)CC1 (centres undefined) 3.99%, O=C(c1ccccc1)N1CCN(CC(O)COc2ccc(Br)cc2)CC1 (centres undefined) 1.08%, Cc1cccc(C)c1OCC(O)CN1CCN(C(=O)c2ccccc2)CC1 (centres undefined) -23.8%
